Records with an inconclusive call do not appear. Entries that show only a call come without a potency. Calls of active or inactive are those of the source. Calls follow the shape of the full dose curve.

The target in the experiment is Nucleoprotein (Lymphocytic choriomeningitis virus (strain Armstrong)) (UniProt P09992). In words: qHTS for Inhibitors of the Functional Ribonucleoprotein Complex (vRNP) of Lymphocytic Choriomeningitis Arenaviruses (LCMV): LCMV Primary Screen - GLuc reporter signal (AID 1347086). Also: nearly all actives have a fitted effect of over 70% in size. The conditions noted are these: LCMV minigenome vRNP cell assay, Gaussia luciferase reporter; series mostly up to 57.5 µM. Background: In qHTS, concentration-response curves come from the screen itself.
Chain of Nucleoprotein (Lymphocytic choriomeningitis virus (strain Armstrong)) (P09992 whole entry, looked up): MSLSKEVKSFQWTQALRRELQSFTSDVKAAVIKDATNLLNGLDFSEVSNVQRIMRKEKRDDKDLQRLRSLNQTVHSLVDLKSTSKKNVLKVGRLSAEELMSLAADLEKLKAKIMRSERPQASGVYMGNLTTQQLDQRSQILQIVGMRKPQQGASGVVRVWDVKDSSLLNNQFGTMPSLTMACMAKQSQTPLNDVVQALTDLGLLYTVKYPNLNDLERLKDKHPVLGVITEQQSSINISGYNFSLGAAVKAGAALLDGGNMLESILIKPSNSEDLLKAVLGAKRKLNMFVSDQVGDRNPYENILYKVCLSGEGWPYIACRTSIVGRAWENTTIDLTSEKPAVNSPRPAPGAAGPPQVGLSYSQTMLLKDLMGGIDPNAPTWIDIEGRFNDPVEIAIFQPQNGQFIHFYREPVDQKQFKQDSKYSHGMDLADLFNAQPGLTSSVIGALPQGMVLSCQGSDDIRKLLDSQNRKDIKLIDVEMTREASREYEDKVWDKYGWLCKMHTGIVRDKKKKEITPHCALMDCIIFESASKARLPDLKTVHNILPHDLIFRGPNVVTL
Take `OC[C@H]1O[C@@H](OC[C@H]2O[C@@H](O)[C@H](O)[C@@H](O)[C@@H]2O)[C@H](O)[C@@H](O)[C@@H]1O`: the Potency entry was “inactive”.
Consider `CCCCCCOC(=O)CCCCC`, for which the Potency entry is “inactive”.
Take `C[C@@H]1CCN(C(=O)CC#N)C[C@H]1N(C)c1ncnc2[nH]ccc12`: the Potency result is “inactive”.
Then `C/C=C(/CC[C@@H](C)[C@H]1CC[C@H]2C3=CC[C@H]4[C@H](C)[C@@H](O)CC[C@]4(C)[C@H]3CC[C@]12C)C(C)C`, with “inactive”; and `CC(=O)CCC1=C(C)CCCC1(C)C`, with “inactive”; and `COc1cc(-c2ccccc2)nc2ccccc12`, with “inactive”.

The values above are taken from PubChem BioAssay (NCATS).
